# Experimental data reported in publication PMC4336329 (PLoS ONE, 2015).
# Among all 310,000 compounds or so, about 14,000 (4.5%) showed an effect of 50% or more. Effects have a minus sign here. The sample as a whole holds a higher share of strong results than the screen did.
# Molecular target: human ether-à-go-go-related gene (hERG) potassium channel (human, UniProt Q12809)
# Assay: primary screen, population patch clamp on CHO cells stably expressing hERG; higher = less effect of the substance
# 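Further: peak tail current of the secondary pulse compared with the same well before compound.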
# Chain of human ether-à-go-go-related gene (hERG) potassium channel (Q12809 whole entry, looked up): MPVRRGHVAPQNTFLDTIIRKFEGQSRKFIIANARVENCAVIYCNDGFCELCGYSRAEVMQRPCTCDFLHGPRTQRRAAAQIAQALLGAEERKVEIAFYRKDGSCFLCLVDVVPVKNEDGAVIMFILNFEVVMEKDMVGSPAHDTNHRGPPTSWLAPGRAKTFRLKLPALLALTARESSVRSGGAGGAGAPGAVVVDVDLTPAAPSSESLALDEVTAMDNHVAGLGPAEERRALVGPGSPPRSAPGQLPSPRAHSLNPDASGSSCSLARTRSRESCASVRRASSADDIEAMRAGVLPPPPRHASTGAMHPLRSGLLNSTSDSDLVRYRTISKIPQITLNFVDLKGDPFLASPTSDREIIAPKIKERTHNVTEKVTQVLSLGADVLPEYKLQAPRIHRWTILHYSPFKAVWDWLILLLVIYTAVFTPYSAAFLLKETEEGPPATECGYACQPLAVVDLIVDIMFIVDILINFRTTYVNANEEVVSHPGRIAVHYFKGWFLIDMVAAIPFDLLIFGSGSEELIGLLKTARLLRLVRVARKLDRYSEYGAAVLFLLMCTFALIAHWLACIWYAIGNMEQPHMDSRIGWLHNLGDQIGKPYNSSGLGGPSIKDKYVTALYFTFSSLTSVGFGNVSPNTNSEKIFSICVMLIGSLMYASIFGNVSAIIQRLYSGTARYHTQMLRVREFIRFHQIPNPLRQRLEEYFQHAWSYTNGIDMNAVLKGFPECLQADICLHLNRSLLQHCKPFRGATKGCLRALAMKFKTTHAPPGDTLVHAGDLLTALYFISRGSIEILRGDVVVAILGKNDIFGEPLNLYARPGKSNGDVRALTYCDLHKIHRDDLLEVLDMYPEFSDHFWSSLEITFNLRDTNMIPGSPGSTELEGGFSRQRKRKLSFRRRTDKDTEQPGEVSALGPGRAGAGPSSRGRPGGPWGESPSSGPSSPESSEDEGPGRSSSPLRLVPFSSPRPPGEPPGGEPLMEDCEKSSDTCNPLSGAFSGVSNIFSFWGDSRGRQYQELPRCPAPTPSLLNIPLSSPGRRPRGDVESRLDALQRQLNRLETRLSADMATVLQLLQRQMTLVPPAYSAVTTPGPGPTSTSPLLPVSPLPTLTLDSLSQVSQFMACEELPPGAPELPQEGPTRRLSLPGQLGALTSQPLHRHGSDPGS
row,Compound,"hERG current change (%, negative = inhibition) at 10uM"
1,O=S(=O)(Nc1nc2ccccc2s1)c1ccc(Br)s1,-5.3%
2,CC(C)CCNC(=O)[C@H](Cc1ccccc1)N1Cc2ccccc2C1=O,-11.6%
3,O=C(O)C(=O)O.OCc1ccccc1OCCCN1CCC(Cc2ccccc2)CC1,-75%
4,O=C(O)c1cccc(N2C(=O)c3cccc(Oc4ccc(Cl)cc4)c3C2=O)c1,16.2%
5,CC12CCC3c4ccc(O)cc4CCC3C1CC(O)C2O (centres unmarked),19.5%
6,Cc1cccc2nc(Cn3c(=O)n(CCCC(=O)NCc4ccco4)c(=O)c4ccccc43)cc(=O)n12,-23%
7,CCN(CC)C(=O)Oc1ccc2c(=O)c(-c3ccc(OC)cc3)c(C)oc2c1,-35.8%
8,O=C(c1ccc(NS(=O)(=O)c2cccc3cccnc23)cc1)N1CCCCC1,12%
9,Br.CC1(C(=O)CSc2ncn[nH]2)CCC(=O)O1 (centres unmarked),2.21%
10,COc1ccc(/C=N/NC(=O)Cn2cnc3ccccc3c2=O)cc1OC,-6.77%
11,COc1ccc(C(=O)N/C(=C/c2cccs2)C(=O)NN)cc1OC,13.7%
12,CCN(CCCNC(=O)C1CCC(=O)N1Cc1ccc(F)cc1)c1cccc(C)c1 (centres unmarked),-18.3%
13,CS(=O)(=O)Nc1ccc(C(=O)N2CCN(c3ccccc3F)CC2)cc1,-68.1%
14,COc1ccc(OCC(=O)OCC(=O)N2CC(=O)Nc3ccccc32)cc1,-3.16%
15,Clc1ccc2oc(SCc3cccnc3)nc2c1,-16.2%
16,Cc1cccc(-n2nnnc2SCC(=O)Nc2ccc(N3CCN(C)CC3)cc2)c1,-55%
17,O=C(COC(=O)c1ccc2c(c1)OCCO2)NCCC1=CCCCC1,-10.8%
18,Cc1c(Cc2ccccc2)c(=O)oc2c(C)c(OCc3nn[nH]n3)ccc12,11.3%
19,CN(C)CCN(C(=O)c1ccc(C(=O)c2ccccc2)cc1)c1nc2cc3c(cc2s1)OCCO3.Cl,-12.4%

row,Compound,"hERG current change (%, negative = inhibition) at 10uM"
1,COc1ccc(CCNCc2c(OC)ccc3ccccc23)cc1.O=C(O)C(=O)O,-44.9%
2,CC1CN(CCCSc2ccc(Cl)cc2)CC(C)O1.O=C(O)C(=O)O (centres unmarked),-47.9%
3,O=C(NCC(c1cccs1)N1CCOCC1)c1cc(-c2ccc(F)cc2)nc2ccccc12 (centres unmarked),-55.9%
4,CSc1ccc(C2NC(=O)c3c(sc4c3CCN(C)C4)N2)cc1 (centres unmarked),-60.6%
5,CN(C)CCCN(C(=O)c1ccc(S(=O)(=O)N(C)Cc2ccccc2)cc1)c1nc2cc3c(cc2s1)OCO3.Cl,-51.7%
6,CCOC(=O)c1c(C)n(C)c2cc(Br)c(OC)cc12,15.6%
7,c1ccc(Nc2nc(N3CCOCC3)nc(N3CCOCC3)n2)cc1,-7.35%
8,O=C(c1cc(C2CC2)on1)N1CCCC(N2CCN(c3cccc(C(F)(F)F)c3)CC2)C1 (centres unmarked),-48.7%
9,Cc1sc2ncnc(N3CCCCC3)c2c1C,-11.9%
10,Nc1ccc2ncccc2c1N,6.47%
11,CC[C@H](C)/C=C(C)/C=C/C1=CC2=CC(=O)[C@]3(C)OC(=O)[C@@H](C(C)=O)[C@@H]3C2=CO1,4.65%
12,CCCOc1cccc(NC(=O)OC2CCN(C)CC2)c1.O=C(O)/C=C/C(=O)O,-15.7%
13,O=C(Nc1ccnn1C1CCN(Cc2ccccc2)CC1)C1CCCC1,-36.7%
14,S=C(NCc1ccccc1)N1CCN(C(=S)NCc2ccccc2)CC1,12.9%
15,CCOCCCNS(=O)(=O)c1cc2[nH]c3c(c2cc1C)C(=O)CC(C)(C)C3,-6.44%
16,COc1ccc(-c2cc(C3CCN(Cc4cccc(C(F)(F)F)c4)CC3)[nH]n2)cc1,-55.2%
17,Cc1cc2c(NC(=O)Nc3ccc(C(F)(F)F)cc3)cccc2nn1,-2.37%
18,CCOc1ccc(Nc2nc(N3CCOCC3)nc(N3CCOCC3)n2)cc1,-17.9%
19,C/C(=N\NC(=O)CSc1nc(C)cc(C)n1)c1ccc([N+](=O)[O-])cc1,-10.8%

row,Compound,"hERG current change (%, negative = inhibition) at 10uM"
1,CCOc1cc2[nH]c(=S)n(CCN3CCC(C)CC3)c(=O)c2cc1OCC,-51.2%
2,Cc1cccn2c(CN(C)C3CCOC3)c(C(=O)N3CCCCC3)nc12 (centres unmarked),32.3%
3,O=C(NCCc1cccnc1)C1CCC(=O)N(CCc2cccc(F)c2)C1 (centres unmarked),7.99%
4,CCOc1ccc2nc(CN3CCN(Cc4ccccc4OCC)C(CCO)C3)ccc2c1 (centres unmarked),-56.9%
5,O=C(c1cc(-c2ccco2)nc2ccccc12)N1CCN(c2ccc(F)cc2)CC1,-28.8%
6,CC(=O)N1c2ccc(S(=O)(=O)N3CCC(C(=O)NCc4ccc(N(C)C)cc4)CC3)cc2CC1C (centres unmarked),18.8%
7,COc1ccc(C(C)(C)C)cc1NC(=S)NCCN1CCOCC1,1.38%
8,O=C1NC(=O)C2(Cc3ccccc3N3CCCC32)C(=O)N1c1cccc(Cl)c1 (centres unmarked),-18.1%
9,NC(=S)NC1CC2CC1C1C=CCC21 (centres unmarked),6.66%
10,COc1ccc(OCC2CNC(=O)O2)cc1 (centres unmarked),-26.2%
11,Cc1cc(C(=O)N2CCC(C)CC2)on1,1.18%
12,CCOc1cc(S(=O)(=O)Nc2ccc(Cl)cn2)ccc1Cl,5.67%
13,Cc1ccc(CNC(=O)C2CC3Cn4c(nc5cc(Cl)c(Cl)cc54)C3N2C)o1 (centres unmarked),-58.5%
14,O=C(NC(=O)N1CCCCC1)c1ccc(Cl)cc1,15.7%
15,Clc1ncc(CN2CCN(Cc3ccccc3)CC2)s1,-4.52%
16,O=C(c1ccc(-c2ccccc2)c(F)c1)C1CCCN(CCCn2cccn2)C1 (centres unmarked),-69.6%
17,O=C(O)c1cc(S(=O)(=O)N2CCCCC2)sc1Cl,17%
18,COC(=O)[C@@H]1C[C@@]2(O)[C@H](O)[C@H](O)[C@H](O)C[C@H]2N1CC1CC1,6.98%
